Results filed as inconclusive are left out. Unmarked numbers belong to inactive results. Calls follow the shape of the dose curve; as a rule, active = well fitted cell-killing curve with a large enough effect in the repeat runs; inconclusive = weak or mixed curves; inactive = no such curve, though single readings can be large or run the other way.
assay: qHTS assay to identify small molecule agonists of the peroxisome proliferator-activated receptor delta (PPARd) signaling pathway - cell viability counter screen (AID 743211); conditions: PPARd-bla HEK293H viability, CellTiter-Glo luminescence, 17 h; series mostly up to 62.6 µM; activity change, negative = cytotoxicity: at the top concentration; also: nearly all actives have a fitted effect of over 55% in size
Source text: U.S. Tox21 Program National Center for Advancing Translational Sciences [NCATS] NIH Chemical Genomics Center [NCGC] U.S. Environmental Protection Agency [EPA] National Institutes of Environmental Health Sciences [NIEHS] National Toxicology Program [NTP] U.S. Food and Drug Administration [FDA] Tox21 Assay Overview: The peroxisome proliferator-activated receptors (PPARs) are lipid-activated transcription factors of the nuclear receptor superfamily with three distinct subtypes namely PPAR alpha, PPAR delta (PPARd) and PPAR gamma. All these subtypes heterodimerizes with Retinoid X receptor (RXR) and have different physiological functions. […] To identify the compounds that activate PPAR-delta signaling, GeneBLAzer PPAR delta UAS-bla HEK293H cell line (Invitrogen, Carlsbad, CA, USA) containing a beta-lactamase reporter gene under the control of an Upstream Activator Sequence (UAS) was used to screen the Tox21 compound library. The cytotoxicity of the Tox21 compound library against the PPARd-bla cell line was tested in parallel by measuring the cell viability using CellTiter-Glo assay (Promega, Madison, WI) in the same wells.
Tox21 Assay Protocol Summary: PPARd-bla cells were dispensed at 3000 cells/6uL/well in 1536-well black wall/clear bottom plates using a Multidrop Combi (Thermo Fisher Scientific, Waltham, MA) dispenser. After the assay plates were incubated at 37 C and 5% CO2 for 5 h, 23 nL of compounds dissolved in DMSO, positive controls or DMSO only was transferred to the assay plate by a Pintool station (Kalypsys, San Diego, CA). The assay plates were incubated at 37C for 17 h. After 1 uL of LiveBLAzerTM B/G FRET substrate was added using a Bioraptr Flying Reagent Dispenser (FRD) workstation (Beckman Coulter, Indianapolis, IN, USA), the plates were incubated at room temperature for 2 h, and fluorescence intensity was measured by an Envision plate reader (PerkinElmer, Shelton, CT). For cell viability readout that measures cytotoxicity, 3 ul/well of CellTiter-Glo reagent was added into the assay plates using a Bioraptr FRD. After 30 min incubation at room temperature, the luminescence intensity in the plates was measured using a ViewLux plate reader (PerkinElmer).
% is scaled to controls: 0 for no effect and ±100 for the full control effect.

Compound	activity change, negative = cytotoxicity
CCCCCCCCCCCC(=O)OCC	-0.253%
Nc1ccc(F)cc1F	7.39% [at 81.1 µM]
CC1(C)[C@@H]2CC[C@]3(C2)[C@@H]1C(=O)CCC3(C)C	4.89%
O=C(O)c1cc(C(=O)O)cc([N+](=O)[O-])c1	-5.36%
COC(=O)Cc1cccc2ccccc12	5.26%
CC(C)(C)c1cc(C=O)cc(C(C)(C)C)c1O	-10.5%
Sc1nc(S)nc(S)n1	3.33%
O=C(O)c1ccccc1[N+](=O)[O-]	-4.49%
C[C@@H](O)[C@H]1C(=O)N2C(C(=O)O)=C(S[C@@H]3CN[C@H](CNS(N)(=O)=O)C3)[C@H](C)[C@H]12	1.9%
CCCCCC1CCC(=O)O1 (stereo not given)	3.11%
Clc1cccc(C(c2ccc3nc[nH]c3c2)n2ccnc2)c1 (stereo not given)	3.52%
C/C(=C\C(C)CC(C)CC(C)C)C1CC(=O)OC1=O (stereo not given)	-2.21%
CCc1c(C)[nH]c2c1C(=O)C(CN1CCOCC1)CC2 (stereo not given)	0.234%
O=C(O)c1cc(C(=O)O)c(C(=O)O)cc1C(=O)O	-4.52%
O=C(Cl)c1ccc(F)c(Cl)c1	-0.279%
CCOC(OCC)OCC	11%
CCCc1ccc(OC)cc1	3.25% [at 81.1 µM]
COC(=O)c1cc(Cl)ccc1[N+](=O)[O-]	4.29%
O=[N+]([O-])c1ccccc1CCO	-0.718% [at 81.1 µM]
O=[N+]([O-])c1cccc(I)c1	3.92%

Compound	activity change, negative = cytotoxicity
Cc1c(N=C=O)cccc1N=C=O	5.79% [at 81.1 µM]
CC1(C)CC(O)CC(C)(C)N1[O]	3.96%
CCCC(=O)OCc1ccccc1	5.7%
CC(=O)Nc1cccc(N)c1	-5.29% [at 81.1 µM]
CC(=O)Oc1cccc2c1C(=O)c1c(OC(C)=O)cc(C(=O)O)cc1C2=O	-8.06%
CC(=O)c1cccnc1	16.6%
CC(=O)CC/C=C(\C)CC/C=C(\C)CC/C=C(\C)CCC=C(C)C	3.35%
C=Cc1ccc(C=C)cc1	9.04% [at 81.1 µM]
CC(C)CC(C)(C)C	2.19% [at 81.1 µM]
CCCC(=O)OCCC(C)C	0.29%
CC(Cc1ccccc1)(NC(=O)CN)c1ccccc1 (stereo not given)	-10.1%
CC(C)NC(=O)c1ccccc1N	11.2%
Cc1ccc(S(=O)(=O)NC(=O)NC2CCCC2)cc1	3.63%
CCc1ccc2c(c1)C(=O)c1ccccc1C2=O	2.32%
OCCCO	3.85% [at 81.1 µM]
CCOc1ccc2c(c1)C(C)CC(C)(C)N2 (stereo not given)	7.34%
O=C(c1ccc(Cl)cc1)c1ccc(Cl)cc1	-3.35%
C[Si](C)(C)O[Si](C)(C)O[Si](C)(C)C	-1.27%
O=C(O)CCc1nc2ccccc2[nH]1	3.89%
O=C1c2ccccc2C(=O)C1c1ccc2ccccc2n1	-27.2%

Reference: PubChem BioAssay (Tox21)
